According to the supplement of paper PMC10849652:
Targets with a hit are over-represented here; the source holds about 8,800 in all. About 0.5% of all pairs of compound and target were hits. A number with no mark means an inactive call.

How the values were obtained:
Assay in all cases: log2 fold change, soluble protein after heating vs DMSO (PISA); higher = thermal stabilisation; K562 lysate, 10 uM; active = over 0.2 and 3.5 SD of the protein, either way, in both replicates (recomputed)
alvocidib = compound: CN1CC[C@H](c2c(O)cc(O)c3c(=O)cc(-c4ccccc4Cl)oc23)[C@H](O)C1 [alvocidib]
Method in brief: (§1)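 A 30 min treatment with 10 μM compound was applied to crude K562 extract at 1 mg/mL protein in PBS pH 7.4 with 1 mM MgCl2. Heating for 3 min spanned 48°C-58°C, after which aliquots were pooled, adjusted to 0.5% NP-40 at 4°C and spun at 21,000xg for 90 min. TMTpro 16plex LC-MS/MS of the supernatant, with channel sums equalised, gave values recorded as log-two fold change in thermal stability against solvent controls, from duplicates.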

Tubastatin A = compound: CN1CCc2c(c3ccccc3n2Cc2ccc(C(=O)NO)cc2)C1 [Tubastatin A]
Method in brief: as §1

[1] = compound: CNC(=O)C1=CC=CC=C1NC2=NC(=NC=C2Cl)NC3=C(C=C(C=C3)N4CCOCC4)OC
Method in brief: as §1

defactinib = compound: CNC(=O)c1ccc(Nc2ncc(C(F)(F)F)c(NCc3nccnc3N(C)S(C)(=O)=O)n2)cc1 [defactinib]
Method in brief: as §1

[2] = compound: CNc1nc(-c2ccc3c(N)n[nH]c3c2)cc(N2C[C@@H](C(=O)NC3CCCCC3)CC[C@H]2C)n1
Method in brief: as §1

encorafenib = compound: COC(=O)N[C@@H](C)CNc1nccc(-c2cn(C(C)C)nc2-c2cc(Cl)cc(NS(C)(=O)=O)c2F)n1 [encorafenib]
Method in brief: as §1

[3] = compound: COC(=O)[C@H](CCSC)NC(=O)C1=C(C=C(C=C1)NC[C@H](CS)N)C2=CC=CC=C2
Method in brief: as §1

alisertib = compound: COc1cc(Nc2ncc3c(n2)-c2ccc(Cl)cc2C(c2c(F)cccc2OC)=NC3)ccc1C(=O)O [alisertib]
Method in brief: as §1

[4] = compound: COc1cc2nc(-c3cc(F)ccc3O)nc(N[C@@H]3CNC[C@H]3C(C)(C)O)c2cc1OC
Method in brief: as §1

gefitinib = compound: COc1cc2ncnc(Nc3ccc(F)c(Cl)c3)c2cc1OCCCN1CCOCC1 [gefitinib]
Method in brief: as §1

lapatinib = compound: CS(=O)(=O)CCNCc1ccc(-c2ccc3ncnc(Nc4ccc(OCc5cccc(F)c5)c(Cl)c4)c3c2)o1 [lapatinib]
Method in brief: as §1

pictilisib = compound: CS(=O)(=O)N1CCN(Cc2cc3nc(-c4cccc5[nH]ncc45)nc(N4CCOCC4)c3s2)CC1 [pictilisib]
Method in brief: as §1

crizotinib = compound: C[C@@H](Oc1cc(-c2cnn(C3CCNCC3)c2)cnc1N)c1c(Cl)ccc(F)c1Cl [crizotinib]
Method in brief: as §1

[5] = compound: C[C@H](C1=CC=C(C=C1)C(=O)NC2=C3C=CNC3=NC=C2)N
Method in brief: as §1

duvelisib = compound: C[C@H](Nc1ncnc2nc[nH]c12)c1cc2cccc(Cl)c2c(=O)n1-c1ccccc1 [duvelisib]
Method in brief: as §1

gandotinib = compound: Cc1cc(Nc2cc(CN3CCOCC3)c3nc(C)c(Cc4ccc(Cl)cc4F)n3n2)n[nH]1 [gandotinib]
Method in brief: as §1

tozasertib = compound: Cc1cc(Nc2cc(N3CCN(C)CC3)nc(Sc3ccc(NC(=O)C4CC4)cc3)n2)n[nH]1 [tozasertib]
Method in brief: as §1

doramapimod = compound: Cc1ccc(-n2nc(C(C)(C)C)cc2NC(=O)Nc2ccc(OCCN3CCOCC3)c3ccccc23)cc1 [doramapimod]
Method in brief: as §1

bafetinib = compound: Cc1ccc(NC(=O)c2ccc(CN3CC[C@H](N(C)C)C3)c(C(F)(F)F)c2)cc1Nc1nccc(-c2cncnc2)n1 [bafetinib]
Method in brief: as §1

[6] = compound: Cc1cccc(CC(=O)N2CCc3c2ccc(-c2cn(C)c4ncnc(N)c24)c3F)n1
Method in brief: as §1

Chain of UniProt P15104 (P15104 whole entry, looked up): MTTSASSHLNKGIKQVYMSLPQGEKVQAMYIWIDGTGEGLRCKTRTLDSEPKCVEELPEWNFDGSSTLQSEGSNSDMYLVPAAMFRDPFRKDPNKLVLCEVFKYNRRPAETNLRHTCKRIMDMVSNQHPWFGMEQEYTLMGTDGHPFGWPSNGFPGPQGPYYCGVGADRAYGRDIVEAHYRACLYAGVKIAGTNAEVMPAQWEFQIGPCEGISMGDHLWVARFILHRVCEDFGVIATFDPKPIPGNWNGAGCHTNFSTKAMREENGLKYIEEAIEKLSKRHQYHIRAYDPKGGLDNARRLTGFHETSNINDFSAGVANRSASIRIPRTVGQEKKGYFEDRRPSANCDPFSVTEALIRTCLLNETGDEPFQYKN
Chain of UniProt Q9H4A5 (Q9H4A5 whole entry, looked up): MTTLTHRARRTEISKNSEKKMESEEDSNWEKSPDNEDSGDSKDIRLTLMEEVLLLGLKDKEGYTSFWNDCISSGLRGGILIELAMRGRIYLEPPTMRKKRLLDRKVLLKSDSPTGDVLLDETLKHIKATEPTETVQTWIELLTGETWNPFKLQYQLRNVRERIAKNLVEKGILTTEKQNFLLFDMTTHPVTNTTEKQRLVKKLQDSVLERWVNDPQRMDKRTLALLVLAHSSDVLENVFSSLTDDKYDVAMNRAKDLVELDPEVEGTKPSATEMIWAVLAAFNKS
Chain of UniProt P43250 (P43250 whole entry, looked up): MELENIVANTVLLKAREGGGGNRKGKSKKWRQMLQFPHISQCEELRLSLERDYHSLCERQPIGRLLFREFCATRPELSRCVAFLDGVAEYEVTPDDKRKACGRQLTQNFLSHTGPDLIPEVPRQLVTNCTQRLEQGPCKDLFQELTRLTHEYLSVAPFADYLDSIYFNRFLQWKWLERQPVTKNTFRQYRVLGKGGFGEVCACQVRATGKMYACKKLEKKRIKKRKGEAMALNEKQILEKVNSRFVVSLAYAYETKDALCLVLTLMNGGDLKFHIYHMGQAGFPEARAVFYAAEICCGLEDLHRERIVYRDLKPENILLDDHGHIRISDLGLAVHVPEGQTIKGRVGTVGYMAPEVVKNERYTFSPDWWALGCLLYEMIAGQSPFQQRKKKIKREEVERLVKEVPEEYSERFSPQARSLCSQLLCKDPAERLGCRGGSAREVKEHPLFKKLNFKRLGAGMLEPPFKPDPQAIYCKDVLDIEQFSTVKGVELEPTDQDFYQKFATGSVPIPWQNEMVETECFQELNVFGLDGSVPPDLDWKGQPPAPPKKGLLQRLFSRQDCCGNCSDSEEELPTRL
Chain of UniProt Q68CZ6 (Q68CZ6 whole entry, looked up): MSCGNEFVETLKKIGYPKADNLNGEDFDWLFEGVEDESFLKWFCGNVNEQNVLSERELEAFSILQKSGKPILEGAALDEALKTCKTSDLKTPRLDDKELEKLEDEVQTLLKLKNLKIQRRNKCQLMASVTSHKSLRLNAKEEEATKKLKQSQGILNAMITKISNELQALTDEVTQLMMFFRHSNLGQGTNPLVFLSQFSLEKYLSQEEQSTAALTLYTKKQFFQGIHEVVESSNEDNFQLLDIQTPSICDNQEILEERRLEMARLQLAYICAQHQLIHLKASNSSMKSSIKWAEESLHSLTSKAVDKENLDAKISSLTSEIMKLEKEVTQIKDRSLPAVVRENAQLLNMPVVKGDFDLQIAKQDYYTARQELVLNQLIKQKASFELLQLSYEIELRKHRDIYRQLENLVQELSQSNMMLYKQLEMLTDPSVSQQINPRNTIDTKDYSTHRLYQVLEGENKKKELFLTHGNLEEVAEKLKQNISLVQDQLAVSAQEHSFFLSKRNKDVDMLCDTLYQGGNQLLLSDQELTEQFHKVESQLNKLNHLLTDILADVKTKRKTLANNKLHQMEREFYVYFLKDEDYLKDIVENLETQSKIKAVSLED
Chain of UniProt P49915 (P49915 whole entry, looked up): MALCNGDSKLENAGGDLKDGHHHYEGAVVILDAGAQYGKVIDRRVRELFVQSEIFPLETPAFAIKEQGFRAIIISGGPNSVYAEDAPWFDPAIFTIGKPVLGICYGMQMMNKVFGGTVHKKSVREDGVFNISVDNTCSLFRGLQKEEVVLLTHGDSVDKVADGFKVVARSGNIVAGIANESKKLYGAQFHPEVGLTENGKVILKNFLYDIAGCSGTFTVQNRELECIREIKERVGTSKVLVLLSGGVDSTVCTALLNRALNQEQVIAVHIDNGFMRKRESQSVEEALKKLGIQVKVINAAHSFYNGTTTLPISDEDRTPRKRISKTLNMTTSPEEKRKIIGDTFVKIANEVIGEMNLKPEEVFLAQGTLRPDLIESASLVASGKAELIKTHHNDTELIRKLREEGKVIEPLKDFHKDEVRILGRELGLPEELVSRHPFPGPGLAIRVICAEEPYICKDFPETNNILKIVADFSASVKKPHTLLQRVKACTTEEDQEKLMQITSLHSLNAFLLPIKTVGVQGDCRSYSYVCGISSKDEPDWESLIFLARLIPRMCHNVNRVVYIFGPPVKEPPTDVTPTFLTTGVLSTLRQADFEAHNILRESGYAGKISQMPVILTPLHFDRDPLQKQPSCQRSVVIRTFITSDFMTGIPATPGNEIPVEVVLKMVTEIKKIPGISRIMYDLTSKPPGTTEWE
Chain of UniProt Q9UBN7 (Q9UBN7 whole entry, looked up): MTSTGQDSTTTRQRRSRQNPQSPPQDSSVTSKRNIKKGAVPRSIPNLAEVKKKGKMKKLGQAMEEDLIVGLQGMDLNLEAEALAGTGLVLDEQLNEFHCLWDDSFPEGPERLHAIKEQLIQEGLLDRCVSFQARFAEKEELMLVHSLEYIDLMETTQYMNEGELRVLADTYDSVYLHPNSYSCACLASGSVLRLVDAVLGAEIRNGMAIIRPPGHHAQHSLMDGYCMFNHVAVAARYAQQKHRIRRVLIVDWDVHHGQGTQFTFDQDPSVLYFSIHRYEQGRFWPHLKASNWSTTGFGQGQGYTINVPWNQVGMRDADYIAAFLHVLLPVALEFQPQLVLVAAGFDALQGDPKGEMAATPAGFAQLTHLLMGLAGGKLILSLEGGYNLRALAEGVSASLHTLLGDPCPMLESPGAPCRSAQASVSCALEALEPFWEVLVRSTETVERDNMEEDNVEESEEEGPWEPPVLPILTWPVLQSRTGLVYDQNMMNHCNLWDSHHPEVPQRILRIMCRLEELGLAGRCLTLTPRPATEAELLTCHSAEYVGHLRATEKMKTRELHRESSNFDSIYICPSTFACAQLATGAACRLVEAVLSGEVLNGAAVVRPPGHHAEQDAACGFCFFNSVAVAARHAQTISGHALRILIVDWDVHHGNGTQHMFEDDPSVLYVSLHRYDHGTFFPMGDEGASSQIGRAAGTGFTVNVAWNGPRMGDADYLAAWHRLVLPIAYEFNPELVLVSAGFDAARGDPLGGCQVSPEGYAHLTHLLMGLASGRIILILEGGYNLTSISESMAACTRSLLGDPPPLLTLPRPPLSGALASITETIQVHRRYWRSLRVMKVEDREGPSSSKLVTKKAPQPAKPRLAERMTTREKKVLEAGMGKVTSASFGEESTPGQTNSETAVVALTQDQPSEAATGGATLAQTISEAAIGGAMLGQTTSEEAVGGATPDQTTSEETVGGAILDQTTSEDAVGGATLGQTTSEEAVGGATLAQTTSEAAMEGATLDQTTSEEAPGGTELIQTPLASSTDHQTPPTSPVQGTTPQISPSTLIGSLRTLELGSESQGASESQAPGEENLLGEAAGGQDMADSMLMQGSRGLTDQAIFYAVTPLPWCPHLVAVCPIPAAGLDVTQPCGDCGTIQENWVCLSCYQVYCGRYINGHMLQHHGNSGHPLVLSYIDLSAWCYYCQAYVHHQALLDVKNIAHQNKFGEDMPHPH
Chain of UniProt Q13547 (Q13547 whole entry, looked up): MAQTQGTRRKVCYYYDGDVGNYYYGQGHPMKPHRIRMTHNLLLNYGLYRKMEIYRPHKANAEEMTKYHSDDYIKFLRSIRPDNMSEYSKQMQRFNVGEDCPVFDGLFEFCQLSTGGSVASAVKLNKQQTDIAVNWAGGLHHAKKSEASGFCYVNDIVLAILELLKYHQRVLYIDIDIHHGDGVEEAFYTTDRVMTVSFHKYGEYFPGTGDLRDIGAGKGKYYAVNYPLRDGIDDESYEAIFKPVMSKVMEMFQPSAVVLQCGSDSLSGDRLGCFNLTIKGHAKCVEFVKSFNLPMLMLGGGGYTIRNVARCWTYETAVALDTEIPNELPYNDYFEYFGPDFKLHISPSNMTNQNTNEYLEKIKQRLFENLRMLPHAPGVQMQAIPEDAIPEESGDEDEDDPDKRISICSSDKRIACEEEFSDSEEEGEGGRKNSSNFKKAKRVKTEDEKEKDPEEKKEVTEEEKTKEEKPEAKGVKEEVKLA
Chain of UniProt Q07666 (Q07666 whole entry, looked up): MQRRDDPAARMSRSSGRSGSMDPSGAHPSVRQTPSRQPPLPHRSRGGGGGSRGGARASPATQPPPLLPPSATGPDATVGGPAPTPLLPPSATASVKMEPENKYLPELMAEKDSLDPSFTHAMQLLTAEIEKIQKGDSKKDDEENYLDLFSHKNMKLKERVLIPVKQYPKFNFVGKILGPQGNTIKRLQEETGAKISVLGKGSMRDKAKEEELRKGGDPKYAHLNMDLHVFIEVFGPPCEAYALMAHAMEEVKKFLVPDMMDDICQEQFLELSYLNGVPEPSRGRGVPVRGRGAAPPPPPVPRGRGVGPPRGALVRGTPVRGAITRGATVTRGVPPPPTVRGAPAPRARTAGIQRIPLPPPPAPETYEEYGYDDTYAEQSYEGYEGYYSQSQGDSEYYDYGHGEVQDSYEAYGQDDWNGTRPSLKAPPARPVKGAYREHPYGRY
Chain of UniProt Q6DN03 (Q6DN03 whole entry, looked up): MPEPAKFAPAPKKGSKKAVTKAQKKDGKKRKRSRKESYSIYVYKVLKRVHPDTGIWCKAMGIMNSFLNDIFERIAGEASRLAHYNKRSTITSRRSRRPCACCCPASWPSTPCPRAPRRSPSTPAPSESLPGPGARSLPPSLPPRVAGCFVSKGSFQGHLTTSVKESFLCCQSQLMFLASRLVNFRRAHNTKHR

| Target | log2 fold change (alvocidib) | log2 fold change (Tubastatin A) | log2 fold change [1] | log2 fold change (defactinib) | log2 fold change [2] | log2 fold change (encorafenib) | log2 fold change [3] | log2 fold change (alisertib) | log2 fold change [4] | log2 fold change (gefitinib) | log2 fold change (lapatinib) | log2 fold change (pictilisib) | log2 fold change (crizotinib) | log2 fold change [5] | log2 fold change (duvelisib) | log2 fold change (gandotinib) | log2 fold change (tozasertib) | log2 fold change (doramapimod) | log2 fold change (bafetinib) | log2 fold change [6] |
| --- | --- | --- | --- | --- | --- | --- | --- | --- | --- | --- | --- | --- | --- | --- | --- | --- | --- | --- | --- | --- |
| HECTD4 (UniProt J3KPF0) | -0.027 | -0.075 | 0.001 | 0.012 | -0.017 | -0.072 | 0.146 | 0.013 | 0.045 | -0.043 | -0.024 | -0.043 | -0.127 | -0.005 | -0.004 | -0.024 | 0.01 | -0.002 | -0.083 | 0.101 |
| HEATR3 (UniProt Q7Z4Q2) | 0.007 | -0.129 | 0.02 | 0.012 | 0 | 0.014 | 0.116 | 0.018 | -0.046 | 0.003 | -0.003 | 0 | -0.074 | -0.006 | -0.005 | -0.078 | -0.021 | 0.027 | -0.064 | 0.031 |
| KHDRBS1 (UniProt Q07666) | 0.039 | -0.045 | 0.017 | -0.006 | 0.007 | 0.019 | -0.139 | -0.025 | 0.011 | -0.01 | -0.035 | 0.024 | 0.025 | 0.046 | 0.005 | -0.08 | 0.008 | -0.017 | 0.039 | -0.031 |
| HACE1 (UniProt Q8IYU2) | -0.177 | 0.006 | -0.042 | -0.06 | 0.278 | -0.057 | 0.18 | 0.061 | 0.045 | -0.152 | -0.05 | 0.005 | 0.026 | -0.491 (active) | 0.033 | 0.302 | -0.036 | 0.015 | -0.036 | 0.426 |
| HMGB1 (UniProt P09429) | 0.126 | 0.059 | 0.01 | 0.074 | 0.046 | -0.006 | -0.09 | -0.043 | -0.025 | -0.131 | 0.017 | 0.02 | -0.024 | 0.304 (active) | 0.028 | -0.097 | 0.03 | -0.014 | 0.079 | -0.154 |
| GRK6 isoform 2 (UniProt P43250) | -0.05 | 0.074 | 0.007 | 0.034 | 0.148 | -0.082 | 0.043 | -0.04 | -0.015 | 0.064 | -0.122 | -0.088 | 0.084 | -0.066 | -0.04 | 0.058 | -0.063 | 0.046 | 0.065 | 0.028 |
| HDAC6 (UniProt Q9UBN7) | -0.006 | 0.11 | -0.015 | -0.003 | -0.013 | -0.017 | 0.06 | 0.013 | 0.001 | -0.012 | -0.019 | -0.085 | -0.039 | 0.014 | 0.065 | -0.017 | 0.002 | 0.012 | -0.069 | -0.01 |
| GOLPH3L (UniProt Q9H4A5) | 0.018 | -0.083 | -0.005 | -0.077 | 0.008 | 0.063 | -0.395 (active) | 0.026 | -0.059 | 0.018 | 0.019 | -0.048 | -0.106 | -0.028 | -0.027 | -0.05 | -0.071 | -0.009 | -0.146 | 0.029 |
| KCT2 (UniProt Q8NC54) | -0.137 | 0.029 | -0.001 | -0.012 | 0.013 | 0.031 | -0.035 | 0.077 | 0 | -0.037 | -0.005 | -0.018 | 0.048 | -0.331 (active) | 0.018 | 0.277 (active) | 0.005 | -0.028 | -0.023 | 0.099 |
| INPPL1 (UniProt O15357) | -0.001 | -0.177 | 0.039 | 0 | -0.001 | 0.009 | 0.037 | 0.036 | -0.013 | 0.01 | 0.023 | 0.006 | -0.047 | -0.05 | -0.004 | -0.065 | 0.029 | 0.01 | -0.05 | 0.03 |
| KDM1A (UniProt O60341) | -0.034 | -0.067 | -0.023 | -0.003 | 0.013 | 0.003 | 0.095 | 0.012 | 0.001 | 0.006 | -0.01 | -0.029 | -0.036 | -0.055 | -0.025 | -0.056 | -0.031 | 0.015 | -0.016 | 0.025 |
| HDAC1 (UniProt Q13547) | 0.003 | -0.027 | -0.015 | 0.014 | -0.012 | 0.006 | 0.04 | 0.017 | -0.031 | 0.004 | 0.004 | 0.01 | -0.014 | -0.04 | -0.029 | -0.004 | -0.015 | 0.006 | 0.036 | 0.036 |
| GMPS (UniProt P49915) | 0.04 | -0.065 | -0.009 | 0.014 | -0.025 | -0.022 | 0.025 | 0.005 | -0.003 | -0.026 | -0.008 | -0.014 | 0.007 | 0.115 | 0.006 | -0.071 | -0.001 | -0.036 | -0.012 | -0.032 |
| HIST2H2BC (UniProt Q6DN03) | 0.024 | 0.004 | 0.019 | -0.148 | -0.003 | 0.092 | 0.143 | 0.005 | 0.008 | -0.12 | -0.024 | 0.02 | -0.024 | 0.183 | -0.083 | -0.054 | 0.019 | 0.007 | 0.018 | -0.019 |
| HAUS3 (UniProt Q68CZ6) | -0.022 | -0.159 | 0.043 | -0.023 | -0.021 | 0.026 | 0.065 | 0.014 | 0.003 | -0.011 | -0.011 | -0.001 | -0.084 | 0.013 | -0.042 | -0.059 | 0.014 | -0.034 | -0.11 | 0.079 |
| GLUL (UniProt P15104) | 0.011 | 0.015 | 0.034 | 0.027 | -0.125 | -0.002 | 0.029 | 0.002 | -0.019 | -0.004 | 0.04 | 0.015 | 0.066 | 0.213 (active) | 0.019 | -0.093 | -0.026 | 0.014 | 0.013 | -0.147 |
